Outcome data for 40 compounds are collected here from PubChem BioAssay (NCATS).

Results filed as inconclusive are left out. The source made the active and inactive calls. Calls follow the shape of the dose curve; as a rule, active = well fitted curve in the direction sought with a large enough effect in the signal ratio, with a control signal flat (not every such curve was filed as active); inconclusive = small, poorly fitted or top-dose-only effect, or effect the other way, or a change in a side signal; inactive = no such curve, though single readings can be large or run the other way; the % refers to the signal ratio.

Chain of Tyrosine-protein phosphatase non-receptor type substrate 1 (Homo sapiens) + Leukocyte surface antigen CD47 (Homo sapiens) (P78324 whole entry, looked up): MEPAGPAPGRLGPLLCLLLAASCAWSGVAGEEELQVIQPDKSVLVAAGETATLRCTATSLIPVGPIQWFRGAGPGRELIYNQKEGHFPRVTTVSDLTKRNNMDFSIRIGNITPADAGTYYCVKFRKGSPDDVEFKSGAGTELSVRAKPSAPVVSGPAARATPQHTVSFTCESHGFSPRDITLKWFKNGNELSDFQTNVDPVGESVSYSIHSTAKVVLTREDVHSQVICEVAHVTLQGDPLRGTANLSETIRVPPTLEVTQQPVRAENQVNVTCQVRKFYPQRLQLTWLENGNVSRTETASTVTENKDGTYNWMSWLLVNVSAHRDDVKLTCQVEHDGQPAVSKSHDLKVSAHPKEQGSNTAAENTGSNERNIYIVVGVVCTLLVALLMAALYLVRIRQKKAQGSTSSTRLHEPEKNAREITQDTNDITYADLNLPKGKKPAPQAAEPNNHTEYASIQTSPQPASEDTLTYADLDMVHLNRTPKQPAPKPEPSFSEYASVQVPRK
Chain of Tyrosine-protein phosphatase non-receptor type substrate 1 (Homo sapiens) + Leukocyte surface antigen CD47 (Homo sapiens) (Q08722 whole entry, looked up): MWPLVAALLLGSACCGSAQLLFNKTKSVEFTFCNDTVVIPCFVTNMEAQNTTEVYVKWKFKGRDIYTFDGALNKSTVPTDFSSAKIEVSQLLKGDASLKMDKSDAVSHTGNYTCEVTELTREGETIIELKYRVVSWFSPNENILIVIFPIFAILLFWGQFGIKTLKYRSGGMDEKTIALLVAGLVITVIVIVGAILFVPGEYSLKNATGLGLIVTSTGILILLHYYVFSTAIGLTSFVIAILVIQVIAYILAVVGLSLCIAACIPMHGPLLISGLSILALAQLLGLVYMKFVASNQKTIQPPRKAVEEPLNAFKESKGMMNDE

The target of the experiment is Tyrosine-protein phosphatase non-receptor type substrate 1 (Homo sapiens) + Leukocyte surface antigen CD47 (Homo sapiens) (UniProt P78324+Q08722). As to the kind of experiment: CD47-SIRPalpha protein protein interaction - LANCE assay qHTS validation (AID 1347057). The following applies: Recombinant CD47-His / biotin-SIRPalpha, TR-FRET ratio; series mostly up to 38.3 µM. The source says:
SIRPalpha is a myeloid cell expressed immunomodulatory receptor that binds the tumor expressed immune checkpoint CD47. Therapeutic disruption of this interaction leads to immune-mediated tumor rejection. This assay was used to quantitate CD47-SIRPalpha binding biochemically and evaluate chemical libraries for novel CD47-SIRPalpha inhibitors. To recapitulate the biological interaction of CD47 and SIRPalpha, we designed expression constructs to produce their recombinant, soluble, extracellular interaction domains. CD47 was produced with an N-terminal 6His tag. SIRPalpha was produced with an N-terminal Avi-Tag for site-specific biotin incorporation. The CD47-SIRPalpha interaction was measured by TR-FRET using affinity tag linked reagents (anti-6His-Eu donor and streptavidin-APC acceptor). SIRPalpha without biotin incorporation was used as a positive control inhibitor.
PROTOCOL TABLE (as described by Miller, T. et al. 2019)
SEQUENCE No. (e.g., 1, 2, 3, etc.); […] (e.g., Cells, Incubation, Reagent, etc.); VALUE and DESCRIPTION.
1a. Reagent. 3 uL CD47-His (12.5 nM) and Anti-His Eu Donor reagent (3 nM) added to respective wells in Assay buffer; white/solid bottom high base, med bind 1536-well plates (Greiner 789075)
1b. Reagent. 2 uL Assay buffer negative control for background fluorescence
2. Reagent. 23 nL library compounds (7-pt, 1:4 intraplate titration series) or DMSO control transferred by Pin Tool
3. Centrifuge. Centrifuge plate for 30 s at 1000 RPM
4. Incubation.#Incubate reagents at room temperature for 30 min, protected from light
5. Reagent. 2 uL SIRPalpha-biotin (100 nM) in Assay buffer
6. Incubation.#Incubate reagents at room temperature for 30 min, protected from light
7. Reagent. 1 uL SAV-APC (26 nM) acceptor reagent added to respective wells
8. Centrifuge. Centrifuge plate for 30 s at 1000 RPM
9. Incubation. Incubate reagents at room temperature for 30 min, protected from light
10. Detector. Measure Top TR-FRET on EnVision (Eu/APC filter set); calculate ratio Ch1/Ch2
1. Assay buffer composition.#Phosphate buffered saline (PBS; 10 mM Phosphate, 137 mM NaCl, and 2.7 mM KCl; pH 7.4), 0.05% IGEPAL CA-630
2. 23nL of […] library compounds (7 plates) or DMSO vehicle control transferred to 9 Greiner white/solid bottom high base, TC plates in 7 interplate 1:5 titrations (see Yasgar, A. et al. 2008) with Pintool. Two of the 9 plates are DMSO-only in compound field at beginning and end of compound library-treated plates.
10. Detector settings#Mirror = LANCE/DELFIA Dual Enh; Ex. Filter = UV2[TRF] 320; Em. Filter = APC 665; 2nd Em. Filter = Europium 615; Measurement h = 6.5; Ex. light (%) = 100; Delay = 60 us; Window t = 100 us; No. Seq. windows = 1; Time between flashes = 2000us; No. of flashes = 100; No. of flashes for 2nd detector = 100; Calculation: "Ratio Ch1/Ch2"
With `COC(=O)[C@@H](N)Cc1ccc(O)c(O)c1`, the outcome was inactive.

Turning to `Cc1cccc(C)c1NC(=O)C(C)N` (stereo not given), the result was inactive.

Take `NC(Cc1ccc(Cl)cc1)C(=O)O` (stereo not given): the result was inactive.

For the compound `COCCc1ccc(OCC(O)CNC(C)C)cc1` (stereo not given), the outcome was inactive.

Regarding `O=C(O)CN(CCOCCOCCN(CC(=O)O)CC(=O)O)CC(=O)O`, the outcome was inactive.

Consider `O=C(CCNNC(=O)c1ccncc1)NCc1ccccc1`, for which the outcome was inactive.

As to `COC(=O)C1=C(C)NC(C)=C(C(=O)OCCN(C)Cc2ccccc2)C1c1cccc([N+](=O)[O-])c1` (stereo not given), the outcome was inactive.

As for `COCCOC(=O)C1=C(C)NC(C)=C(C(=O)OC(C)C)C1c1cccc([N+](=O)[O-])c1` (stereo not given), the outcome was inactive.

In the case of `NCCCNCCSP(=O)(O)O`, the result was inactive.

For `COc1ccc2c(c1OC)C(=O)O[C@@H]2[C@H]1c2c(cc3c(c2OC)OCO3)CCN1C`, the outcome was inactive.

On to `Nc1ncn([C@@H]2O[C@H](CO)[C@@H](O)[C@H]2O)c(=O)n1`, for which the result was inactive.

Take `Cc1nnc(SCC2=C(C(=O)O)N3C(=O)[C@@H](NC(=O)Cn4cnnn4)[C@H]3SC2)s1`: the result was inactive.

As to `Nc1nc(N)c2nc(-c3ccccc3)c(N)nc2n1`, the result was inactive.

Turning to `CN(C)CC/C=C1\c2ccccc2COc2ccccc21`, the result was inactive.

Turning to `NC/C=C/C(=O)O`, the result was inactive.

For the compound `C(=C\c1ccccc1)/CN1CCN(C(c2ccccc2)c2ccccc2)CC1`, the result was inactive.

With `CC(=O)OCC1=C(C(=O)O)N2C(=O)[C@@H](NC(=O)Cc3cccs3)[C@H]2SC1`, the result was inactive.

`CC1=C(C)C(=O)C(CCCCC#CCCCC#CCO)=C(C)C1=O`: the outcome was inactive.

As for `CCCNC(C)C(=O)Nc1ccccc1C` (stereo not given), the result was inactive.

Turning to `CC(C(=O)O)c1ccc(CC2CCCC2=O)cc1` (stereo not given), the outcome was inactive.

As to `Cc1ccc(/C(=C\CN2CCCC2)c2ccccn2)cc1`, the outcome was inactive.

For the compound `CN(C)C(=O)Oc1ccc[n+](C)c1`, the result was inactive.

Turning to `OCCN1CCN(CCCN2c3ccccc3C=Cc3ccccc32)CC1`, the result was inactive.

With `FC(F)(F)c1ccccc1-n1ccnc1`, the outcome was inactive.

Turning to `CCn1ccnc1CC1COc2ccccc2O1` (stereo not given), the outcome was inactive.

With `NC1=NCC2c3ccccc3Cc3ccccc3N12` (stereo not given), the result was inactive.

With `CC(C)NNC(=O)c1ccncc1`, the outcome was inactive.

On to `CCOC(=O)C1=C(C)NC(C)=C(C(=O)OC)C1c1cccc([N+](=O)[O-])c1` (stereo not given), for which the outcome was inactive.

For `CN1CCN(CC(=O)N2c3ccccc3C(=O)Nc3cccnc32)CC1`, the outcome was inactive.

With `Cc1ccc(Cl)c(Nc2ccccc2C(=O)O)c1Cl`, the result was inactive.

On to `COc1ccc(CN(CCN(C)C)c2ccccn2)cc1`, for which the result was inactive.

For `CN(C)CCCN1c2ccccc2Sc2ccccc21`, the outcome was inactive.

As for `COC(=O)[C@H]1[C@H]2C[C@@H]3c4[nH]c5cc(OC)ccc5c4CCN3C[C@H]2C[C@@H](OC(=O)c2cc(OC)c(OC)c(OC)c2)[C@@H]1OC`, the outcome was inactive.

As to `CSc1ccc(C(=O)c2[nH]c(=O)[nH]c2C)cc1`, the outcome was inactive.

On to `CCOC(=O)C1=C(C)NC(C)=C(C(=O)OC)C1c1cccc(Cl)c1Cl` (stereo not given), for which the outcome was inactive.

Take `CCCN1C[C@H](CSC)C[C@@H]2c3cccc4[nH]cc(c34)C[C@H]21`: the outcome was inactive.

Turning to `CCCCNc1c(C(=O)OCC)c(C)nc2c1cnn2CC`, the result was inactive.

Regarding `CC(C)NCC(O)c1cc(O)cc(O)c1` (stereo not given), the result was inactive.

`CC(=O)OC(C)C[N+](C)(C)C` (stereo not given): the outcome was inactive.

On to `C[C@]12CCC(=O)C=C1CC[C@@H]1[C@@H]2CC[C@@]2(C)[C@H]1CC[C@]2(O)C(=O)CO`, for which the result was inactive.
